In publication PMC7862700, “An all-to-all approach to the identification of sequence-specific readers for epigenetic DNA modifications on cytosine” one finds binding signal data, which are given here for 36 sequences.

What all share (experiment): DAPPL (digital affinity profiling via proximity ligation, sequencing); 10 mM Tris-HCl pH 7.5, 50 mM NaCl, 1 mM DTT, 4% glycerol, room temperature, 30 min; GST-TFs on glutathione beads, 16-mer random dsDNA library, 0.1% formaldehyde crosslink after washing; high values mean tight binding
What all share (details): protein: recombinant; tags: N-terminal GST; dsDNA, one strand shown

One assay has as its target T1, FLI1 (Homo sapiens, UniProt Q01543 1-452).
T1 sequence: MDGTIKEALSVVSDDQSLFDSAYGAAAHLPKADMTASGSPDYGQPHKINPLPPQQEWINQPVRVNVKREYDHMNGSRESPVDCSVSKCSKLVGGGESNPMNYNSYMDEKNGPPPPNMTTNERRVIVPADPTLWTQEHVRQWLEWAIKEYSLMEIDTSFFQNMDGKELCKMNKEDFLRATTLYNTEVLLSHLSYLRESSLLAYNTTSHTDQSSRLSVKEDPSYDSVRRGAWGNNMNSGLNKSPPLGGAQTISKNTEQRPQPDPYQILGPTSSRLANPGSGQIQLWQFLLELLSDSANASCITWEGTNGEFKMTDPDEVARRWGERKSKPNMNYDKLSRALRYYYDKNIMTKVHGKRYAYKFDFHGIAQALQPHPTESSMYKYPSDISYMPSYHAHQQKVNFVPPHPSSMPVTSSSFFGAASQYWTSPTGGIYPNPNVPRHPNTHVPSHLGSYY
The procedure, abridged: (§1)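 Yeast served to express human transcription factors as GST fusions, which were then captured on glutathione beads and labelled with DNA barcodes. Pooled with a tag-only sample, they were incubated with 200 nmole of a 16-mer random double-stranded DNA library for 30 min at room temperature in Tris/NaCl/DTT/glycerol buffer, washed, crosslinked with 0.1% formaldehyde, ligated by proximity, amplified by PCR and sequenced. Dividing each hexamer's read frequency for a factor by its frequency for the tag-only sample gives the binding signal.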

Another assay addresses T2, ELF5 (Homo sapiens, UniProt Q9UKW6-2 1-255).
T2 sequence: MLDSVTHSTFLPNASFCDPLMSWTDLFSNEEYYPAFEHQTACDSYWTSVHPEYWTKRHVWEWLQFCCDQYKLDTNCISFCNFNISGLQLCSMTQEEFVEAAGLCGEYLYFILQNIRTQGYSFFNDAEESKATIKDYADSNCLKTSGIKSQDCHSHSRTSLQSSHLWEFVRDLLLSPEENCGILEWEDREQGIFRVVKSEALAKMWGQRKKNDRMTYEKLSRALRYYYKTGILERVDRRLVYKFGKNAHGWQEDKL
The procedure, abridged:
as §1

Another assay concerns the target T3, SPDEF (Homo sapiens, UniProt O95238 1-335).
T3 sequence: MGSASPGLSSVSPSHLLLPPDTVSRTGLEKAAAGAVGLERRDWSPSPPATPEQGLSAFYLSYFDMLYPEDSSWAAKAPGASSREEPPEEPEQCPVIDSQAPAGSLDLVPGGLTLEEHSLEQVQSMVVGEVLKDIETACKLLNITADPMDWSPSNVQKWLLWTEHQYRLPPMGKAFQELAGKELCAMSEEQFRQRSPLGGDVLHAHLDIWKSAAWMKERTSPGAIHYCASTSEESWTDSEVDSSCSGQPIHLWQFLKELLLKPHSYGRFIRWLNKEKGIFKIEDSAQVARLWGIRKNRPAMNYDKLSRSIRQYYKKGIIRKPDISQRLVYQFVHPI
The procedure, abridged:
as §1

For another assay, the target named is T4, ELK3 (Homo sapiens, UniProt P41970 1-407).
T4 sequence: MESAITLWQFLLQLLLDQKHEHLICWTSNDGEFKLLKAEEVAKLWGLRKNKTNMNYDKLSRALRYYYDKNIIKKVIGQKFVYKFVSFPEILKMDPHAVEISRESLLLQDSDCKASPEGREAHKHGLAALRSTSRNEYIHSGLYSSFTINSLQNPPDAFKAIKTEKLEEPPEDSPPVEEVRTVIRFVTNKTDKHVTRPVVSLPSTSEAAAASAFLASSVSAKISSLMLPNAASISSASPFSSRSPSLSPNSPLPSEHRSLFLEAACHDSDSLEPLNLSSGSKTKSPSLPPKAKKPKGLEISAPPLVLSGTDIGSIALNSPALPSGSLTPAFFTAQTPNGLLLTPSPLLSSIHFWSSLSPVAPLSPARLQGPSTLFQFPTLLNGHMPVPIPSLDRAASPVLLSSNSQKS
The procedure, abridged:
as §1

The target in another assay is CRX (Homo sapiens, UniProt O43186 1-299). The procedure, abridged: as §1
Sequence of CRX (O43186 whole entry): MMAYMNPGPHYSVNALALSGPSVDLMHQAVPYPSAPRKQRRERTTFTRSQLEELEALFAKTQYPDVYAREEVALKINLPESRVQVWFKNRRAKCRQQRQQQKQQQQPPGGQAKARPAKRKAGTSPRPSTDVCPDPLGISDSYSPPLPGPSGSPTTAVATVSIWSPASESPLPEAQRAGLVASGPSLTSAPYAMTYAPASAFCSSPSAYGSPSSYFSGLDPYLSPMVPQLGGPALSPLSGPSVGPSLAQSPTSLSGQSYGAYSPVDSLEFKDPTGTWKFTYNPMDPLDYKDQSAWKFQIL

For CGTAGC, the binding signal is 1.13 fold enrichment (6-mer frequency, TF over GST control) with FLI1 and 1.05 fold enrichment (6-mer frequency, TF over GST control) with ELF5.
Regarding TGCCCA, the binding signal in the assay with FLI1 was 1.21 fold enrichment (6-mer frequency, TF over GST control); with SPDEF, 1.12 fold enrichment (6-mer frequency, TF over GST control); with ELF5, 1.01 fold enrichment (6-mer frequency, TF over GST control).
As for TCACCG, the binding signal with FLI1 was 1.06 fold enrichment (6-mer frequency, TF over GST control); in the assay with ELK3 it was 1.13 fold enrichment (6-mer frequency, TF over GST control); in the assay with ELF5 it was 1.01 fold enrichment (6-mer frequency, TF over GST control).
Consider CAGCAT, for which the binding signal is 1.04 fold enrichment (6-mer frequency, TF over GST control) in the assay with FLI1; 1.19 fold enrichment (6-mer frequency, TF over GST control) with ELK3; 1.05 fold enrichment (6-mer frequency, TF over GST control) with SPDEF.
Turning to CCGCAG, the binding signal was 1.12 fold enrichment (6-mer frequency, TF over GST control) with FLI1; 1.14 fold enrichment (6-mer frequency, TF over GST control) with ELK3; 1.07 fold enrichment (6-mer frequency, TF over GST control) with SPDEF; 1.04 fold enrichment (6-mer frequency, TF over GST control) with ELF5.
In the case of CGTTGT, the binding signal with FLI1 is 1.15 fold enrichment (6-mer frequency, TF over GST control); with SPDEF, 1.05 fold enrichment (6-mer frequency, TF over GST control); in the assay with ELF5, 1.07 fold enrichment (6-mer frequency, TF over GST control).
Regarding TGGCTG, the binding signal with FLI1 was 1.11 fold enrichment (6-mer frequency, TF over GST control); with SPDEF it was 1.01 fold enrichment (6-mer frequency, TF over GST control); with ELF5, 1.01 fold enrichment (6-mer frequency, TF over GST control).
On to ACCGGC, for which the binding signal is 1.07 fold enrichment (6-mer frequency, TF over GST control) with FLI1; 1.11 fold enrichment (6-mer frequency, TF over GST control) with ELK3; 1.05 fold enrichment (6-mer frequency, TF over GST control) with SPDEF; 1.11 fold enrichment (6-mer frequency, TF over GST control) in the assay with ELF5.
Consider AGGACC, for which the binding signal is 1.13 fold enrichment (6-mer frequency, TF over GST control) with FLI1; 1.15 fold enrichment (6-mer frequency, TF over GST control) in the assay with ELK3; 1.06 fold enrichment (6-mer frequency, TF over GST control) with SPDEF; 1.1 fold enrichment (6-mer frequency, TF over GST control) with ELF5.
On to TGGGCA, for which the binding signal was 1.05 fold enrichment (6-mer frequency, TF over GST control) in the assay with FLI1 and 1.19 fold enrichment (6-mer frequency, TF over GST control) with ELK3.
Regarding GCTAAC, the binding signal with FLI1 is 1.11 fold enrichment (6-mer frequency, TF over GST control); with ELK3, 1.18 fold enrichment (6-mer frequency, TF over GST control).
For the sequence CCAAGC, in the assay with FLI1, the binding signal is 1.01 fold enrichment (6-mer frequency, TF over GST control).
Consider TGCGCC, for which the binding signal with FLI1 is 1.17 fold enrichment (6-mer frequency, TF over GST control); in the assay with ELK3 it was 1.07 fold enrichment (6-mer frequency, TF over GST control); with SPDEF it was 1.07 fold enrichment (6-mer frequency, TF over GST control); with ELF5, 1.11 fold enrichment (6-mer frequency, TF over GST control).
In the case of GGTACA, the binding signal with FLI1 is 1.03 fold enrichment (6-mer frequency, TF over GST control); with SPDEF it was 1.11 fold enrichment (6-mer frequency, TF over GST control); in the assay with ELF5, 1 fold enrichment (6-mer frequency, TF over GST control).
With TCAAGC, the binding signal in the assay with FLI1 is 1.03 fold enrichment (6-mer frequency, TF over GST control); in the assay with ELK3, 1.09 fold enrichment (6-mer frequency, TF over GST control); with CRX, 1.06 fold enrichment (6-mer frequency, TF over GST control).
As to CAGCCT, the binding signal is 1.14 fold enrichment (6-mer frequency, TF over GST control) in the assay with FLI1 and 1.06 fold enrichment (6-mer frequency, TF over GST control) with CRX.
Consider CGTCCA, for which the binding signal with FLI1 was 1.13 fold enrichment (6-mer frequency, TF over GST control); with ELK3, 1.13 fold enrichment (6-mer frequency, TF over GST control); with SPDEF, 1.07 fold enrichment (6-mer frequency, TF over GST control).
As for ACGCGG, the binding signal with FLI1 was 1.04 fold enrichment (6-mer frequency, TF over GST control); with ELK3 it was 1.05 fold enrichment (6-mer frequency, TF over GST control); in the assay with SPDEF it was 1.08 fold enrichment (6-mer frequency, TF over GST control); with ELF5 it was 1.07 fold enrichment (6-mer frequency, TF over GST control).
As for CCCGTC, the binding signal is 1.12 fold enrichment (6-mer frequency, TF over GST control) with FLI1; 1.12 fold enrichment (6-mer frequency, TF over GST control) with SPDEF; 1.12 fold enrichment (6-mer frequency, TF over GST control) with ELF5.
Take GGCTAC: the binding signal was 1.17 fold enrichment (6-mer frequency, TF over GST control) with FLI1; 1.19 fold enrichment (6-mer frequency, TF over GST control) with ELK3; 1.22 fold enrichment (6-mer frequency, TF over GST control) in the assay with SPDEF; 1.16 fold enrichment (6-mer frequency, TF over GST control) in the assay with ELF5.
As to CGTTTG, the binding signal in the assay with FLI1 was 1.05 fold enrichment (6-mer frequency, TF over GST control); with ELK3 it was 1 fold enrichment (6-mer frequency, TF over GST control); with SPDEF, 1.01 fold enrichment (6-mer frequency, TF over GST control); in the assay with ELF5, 1.1 fold enrichment (6-mer frequency, TF over GST control).
As to TCGTCC, the binding signal was 1.1 fold enrichment (6-mer frequency, TF over GST control) in the assay with FLI1; 1.18 fold enrichment (6-mer frequency, TF over GST control) with ELK3; 1.08 fold enrichment (6-mer frequency, TF over GST control) with SPDEF; 1.02 fold enrichment (6-mer frequency, TF over GST control) with ELF5.
Turning to CCCAAG, the binding signal is 1.09 fold enrichment (6-mer frequency, TF over GST control) in the assay with FLI1 and 1 fold enrichment (6-mer frequency, TF over GST control) with ELK3.
On to ACGGTA, for which the binding signal in the assay with FLI1 is 1.02 fold enrichment (6-mer frequency, TF over GST control); with SPDEF it was 1.05 fold enrichment (6-mer frequency, TF over GST control); with ELF5, 1.05 fold enrichment (6-mer frequency, TF over GST control).
For TGCAAG, the binding signal with FLI1 was 1.09 fold enrichment (6-mer frequency, TF over GST control); in the assay with SPDEF, 1.11 fold enrichment (6-mer frequency, TF over GST control); with ELF5 it was 1.05 fold enrichment (6-mer frequency, TF over GST control).
With CGCACG, the binding signal with FLI1 was 1.1 fold enrichment (6-mer frequency, TF over GST control); in the assay with ELK3, 1.02 fold enrichment (6-mer frequency, TF over GST control); with ELF5, 1.02 fold enrichment (6-mer frequency, TF over GST control).
With TCAGTT, the binding signal was 1.02 fold enrichment (6-mer frequency, TF over GST control) with FLI1; 1.09 fold enrichment (6-mer frequency, TF over GST control) in the assay with ELK3; 1.04 fold enrichment (6-mer frequency, TF over GST control) with SPDEF.
For GTAACC, the binding signal with FLI1 is 1.04 fold enrichment (6-mer frequency, TF over GST control); in the assay with ELK3, 1.04 fold enrichment (6-mer frequency, TF over GST control); with SPDEF it was 1.03 fold enrichment (6-mer frequency, TF over GST control); with ELF5, 1.07 fold enrichment (6-mer frequency, TF over GST control).
Consider GCACAC, for which the binding signal with FLI1 is 1.02 fold enrichment (6-mer frequency, TF over GST control).
GGTCAC: the binding signal in the assay with FLI1 was 1.08 fold enrichment (6-mer frequency, TF over GST control); in the assay with SPDEF, 1.05 fold enrichment (6-mer frequency, TF over GST control).
With CGCGTA, the binding signal with FLI1 is 1.07 fold enrichment (6-mer frequency, TF over GST control).
With CGCGTT, the binding signal with FLI1 is 1.1 fold enrichment (6-mer frequency, TF over GST control); with ELK3, 1.06 fold enrichment (6-mer frequency, TF over GST control); with ELF5, 1.02 fold enrichment (6-mer frequency, TF over GST control).
Take CGCCGG: the binding signal in the assay with FLI1 was 1.01 fold enrichment (6-mer frequency, TF over GST control); with ELK3, 1.08 fold enrichment (6-mer frequency, TF over GST control); with SPDEF, 1.05 fold enrichment (6-mer frequency, TF over GST control); in the assay with ELF5, 1.02 fold enrichment (6-mer frequency, TF over GST control).
CAATGG: the binding signal with FLI1 is 1.14 fold enrichment (6-mer frequency, TF over GST control).
For GGTGGT, the binding signal in the assay with FLI1 was 1.05 fold enrichment (6-mer frequency, TF over GST control); with ELK3, 1.03 fold enrichment (6-mer frequency, TF over GST control).
Take AGCGCT: the binding signal in the assay with FLI1 was 1.1 fold enrichment (6-mer frequency, TF over GST control); with ELK3, 1.14 fold enrichment (6-mer frequency, TF over GST control); with CRX, 1.01 fold enrichment (6-mer frequency, TF over GST control); in the assay with ELF5, 1 fold enrichment (6-mer frequency, TF over GST control).
